Among the data in PubChem BioAssay (Tox21) are Potency and outcome values, retold here.

The structures appear in SMILES notation. Where “and” joins values, the source holds several entries; their conditions need not be identical. Equal entries are not always repeated. Inconclusive results are not listed. Calls of active or inactive are those of the source. Unless noted, the call rests on the fitted dose curve; in most records, active means well fitted curve in the direction sought with a large enough effect in the repeat runs; inconclusive means weak or mixed curves; inactive means no such curve, though single readings can be large; an effect the other way counts as inactive or inconclusive.

Assay [1] is described as follows: qHTS assay to identify small molecule antagonists of the sonic hedgehog signaling (Shh) pathway (AID 1259369; calls by dose curve; further: nearly all actives have a fitted effect of over 45% in size). A digest of the protocol:
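Conditioned medium drives Shh signalling in 3T3Gli1-Luc cells; compounds in DMSO co-applied, 24hr at 37 C, then luciferase luminescence.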

Assay [2] has as its target Estrogen receptor beta (Homo sapiens) (UniProt Q92731). As to the kind of experiment: qHTS assay to identify small molecule agonists of the estrogen receptor beta (ER-beta) signaling pathway (AID 1259377; active means well fitted activation curve with a large enough effect in the signal ratio in the repeat runs, not every such curve was filed as active; the % refers to the signal ratio). The method, boiled down: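 qHTS in ER-beta-UAS-bla HEK293T cells: 6 hr settling, then 16 hr compound at 37C, then LiveBLAzer substrate 2 h at RT before fluorescence reading.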

Assay [3] shares this target. As to the kind of experiment: qHTS assay to identify small molecule antagonists of the estrogen receptor beta (ER-beta) signaling pathway (AID 1259378; active means well fitted inhibition curve with a large enough effect in the signal ratio in the repeat runs, not every such curve was filed as active; the % refers to the signal ratio). The method, boiled down:
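ER-beta-UAS-bla HEK293T (GripTite) cells in 2% charcoal-stripped FBS medium were preincubated 6 hr at 37C, dosed with compound, then stimulated with 1 nM E2 (final) for 16 hr; beta-lactamase reporter read by B/G FRET fluorescence after 2 hr substrate loading.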

Assay [4] is described as follows: qHTS assay to identify small molecule agonists of the androgen receptor (AR) signaling pathway in the presence of an antagonist - cell viability counter screen (AID 1259379). Further: nearly all actives have a fitted effect of over 25% in size. Further: potency means the concentration at half of the fitted maximal effect. The method, boiled down: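 A CellTiter-Fluor read-out measured viability of MDA-kb2 reporter cells (MMTV promoter with AR and GR response elements). Treatment: nilutamide 3.0uM final with compounds at 15 concentrations, 16 hr, 37C, 0% CO2.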

Assay [5] in a line: qHTS assay to identify small molecule agonists of the estrogen receptor beta (ER-beta) signaling pathway - cell viability counter screen (AID 1259380). Further: nearly all actives have a fitted effect of over 30% in size. The method, boiled down: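 Cells used were ER-beta-UAS-bla HEK293T in medium with 2% charcoal-stripped FBS. They were treated for 16 hr at 37C. Viability came from CellTiter-Glo luminescence.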
For assay [6], the target named is Androgen receptor (Homo sapiens) (UniProt P10275). As to the kind of experiment: qHTS assay to identify small molecule agonists of the androgen receptor (AR) signaling pathway in the presence of an antagonist (AID 1259381; calls by dose curve; further: nearly all actives have a fitted effect of over 15% in size). The method, boiled down:
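Using human MDA-kb2 cells with an MMTV promoter–luciferase construct (AR and GR response elements), agonist activity is scored under 3.0uM nilutamide (final) co-treatment; 16hr incubation, 37C, luminescence readout via ONE-Glo.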

Assay [7] can be described thus: qHTS assay to identify small molecule antagonists of the estrogen receptor beta (ER-beta) signaling pathway - cell viability counter screen (AID 1259382). Further: series mostly up to about 92 µM; nearly all actives have a fitted effect of over 55% in size. A digest of the protocol: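 Agonist-stimulated (1nM E2) ER-beta-UAS-bla HEK293T cells are incubated with library compounds for 16 hr at 37C. Cell viability is then assessed in the reporter-assay wells by adding CellTiter-Glo and reading luminescence after 30 min.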

Assay [8] addresses Estrogen receptor (Homo sapiens) (UniProt P03372). As to the kind of experiment: qHTS assay to identify small molecule agonists of the estrogen receptor alpha (ER-alpha) signaling pathway in the presence of an antagonist (AID 1259383; calls by dose curve; further: top concentration of the series differs between compounds; nearly all actives have a fitted effect of over 15% in size). A digest of the protocol: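 Using VM7Luc4E2 cells seeded 24hr before treatment, antagonist ICI-182,780 (10.0nM final) was added, followed by compounds at 15 concentrations. Plates incubated 22hr; ONE-Glo luminescence quantified reporter activity.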

The nature of assay [9]: qHTS assay to identify small molecule agonists or antagonists of the thyroid stimulating hormone receptor (TSHR) signaling pathway - wild type cell line counter screen (AID 1259384; calls by dose curve). The method, boiled down:
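Wild-type HEK293 cells were plated 18 h at 37 C/5% CO2, pin-dosed with compound plus Ro20-1724 medium, held 30 min at room temperature, then given cAMP-d2 and anti-cAMP-cryptate; fluorescence was read after 1 h. Fifteen concentrations, triplicate.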

Assay [10] can be described thus: qHTS assay to identify small molecule agonists of the estrogen receptor alpha (ER-alpha) signaling pathway in the presence of an antagonist - cell viability counter screen (AID 1259386).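 Further: cells exposed to compounds for 22 h at 37 °C before the viability read; nearly all actives have a fitted effect of over 30% in size.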 Further: potency means the concentration at half of the fitted maximal effect. A digest of the protocol: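 ICI-182,780 at 10.0nM final accompanies the compound titration (15 concentrations, 22hr, 37C) on VM7Luc4E2 cells. The CellTiter-Fluor fluorescence readout runs in the same wells as the luciferase assay.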

Assay [11] concerns the target Progesterone receptor (Homo sapiens) (UniProt P06401). The assay is described as follows: qHTS assay to identify small molecule agonists of the progesterone receptor (PR) signaling pathway (AID 1346784; calls by dose curve; further: nearly all actives have a fitted effect of over 30% in size). A digest of the protocol:
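Fluorescence from LiveBLAzer B/G FRET substrate cleavage (2 hr, RT) reported PR activation in PR-UAS-bla HEK 293T cells treated 16 hr at 37C/5% CO2 with compounds; medium contained 2% charcoal-stripped FBS.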

For assay [12] the target is unchanged. The assay is described as follows: qHTS assay to identify small molecule antagonists of the progesterone receptor (PR) signaling pathway (AID 1346795; active means well fitted inhibition curve with a large enough effect in the signal ratio in the repeat runs, not every such curve was filed as active; the % refers to the signal ratio). A digest of the protocol:
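Fluorescence intensity measured 2 hr after adding beta-lactamase FRET substrate to PR-UAS-bla HEK293T cells that had been co-treated 16 hr with compound and 1 nM R5020 (final concentration) in 2% charcoal-stripped FBS.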

A short description of assay [13]: qHTS assay to identify small molecule antagonists of the progesterone receptor (PR) signaling pathway - cell viability counter screen (AID 1346798). Further: series mostly up to about 92 µM; nearly all actives have a fitted effect of over 50% in size. The method, boiled down:
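CellTiter-Glo luminescence; PR-UAS-bla HEK293T, 3,000 cells/well; compound + R5020, 16 hr, 37C/5% CO2; 30 min RT before read.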

Assay [14] can be described thus: qHTS assay to identify small molecule agonists of the progesterone receptor (PR) signaling pathway - cell viability counter screen (AID 1346799; calls by dose curve; further: nearly all actives have a fitted effect of over 45% in size). The method, boiled down: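 In parallel with the beta-lactamase readout, cytotoxicity toward PR-UAS-bla HEK293T cells was measured by CellTiter-Glo luminescence following 16 hr compound incubation in 2% charcoal-stripped FBS medium.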

A short description of assay [15]: qHTS assay to identify small molecule antagonists of the TGF-beta/Smad signaling pathway - cell viability counter screen (AID 1346824). Further: nearly all actives have a fitted effect of over 50% in size. The method, boiled down:
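SBE-bla HEK 293T cells were plated overnight at 37 C, then given compounds in DMSO plus TGF-beta1 (added as 0.25 ng/mL solution) for 5 hr. After the bla read, CellTiter-Glo was added to the same wells and luminescence read after 30 min at room temperature.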

Assay [16] can be described thus: qHTS assay to identify small molecule agonists of the TGF-beta/Smad signaling pathway - cell viability counter screen (AID 1346829). Further: top concentration of the series differs between compounds; nearly all actives have a fitted effect of over 45% in size. The method, boiled down: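 In parallel with the Smad reporter read, viability of HEK 293T cells stably carrying SBE-bla is quantified by ATP luminescence following 5 hr compound treatment.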
A short description of assay [17]: qHTS assay to identify small molecule agonists of the TGF-beta/Smad signaling pathway (AID 1346859; active means well fitted activation curve with a large enough effect in the signal ratio in the repeat runs, not every such curve was filed as active; the % refers to the signal ratio; further: series mostly up to about 77 µM). A digest of the protocol:
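After overnight seeding, SBE-bla HEK 293T cells are dosed with compounds in DMSO and kept 5 hr at 37 C, 5% CO2. LiveBLAzer-type FRET substrate is then applied for 2 hr at room temperature.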

The target in assay [18] is Thyrotropin-releasing hormone receptor (Homo sapiens) (UniProt P34981). The assay is described as follows: qHTS assay to identify small molecule antagonists of the thyrotropin-releasing hormone receptor (TRHR) signaling pathway (AID 1346877; active means well fitted inhibition curve with a large enough effect in the repeat runs, not every such curve was filed as active; further: series mostly up to about 51 µM). A digest of the protocol:
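Screening used HEK293 cells engineered with TRHR, with a brief 5 min room-temperature compound exposure preceding addition of TRH to 1 nM. The read-out was kinetic calcium-dye fluorescence, concentration-response from 15 doses in triplicate.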

Assay [19] shares this target. The assay is described as follows: qHTS assay to identify small molecule agonists of the thyrotropin-releasing hormone receptor (TRHR) signaling pathway (AID 1346891; calls by dose curve;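 further: HEK293 cells expressing TRHR with calcium dye readout; series mostly up to about 58 µM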). The method, boiled down: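 Compounds were tested as agonists at 15 concentrations, in triplicate, on TRHR-Hek293 cells; calcium-sensitive dye fluorescence was recorded for 3 min following addition.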

For assay [20], the target named is Thyrotropin receptor (Homo sapiens) (UniProt P16473). The assay is described as follows: qHTS assay to identify small molecule antagonists of the thyroid stimulating hormone receptor (TSHR) signaling pathway (AID 1259385; calls by dose curve; further: nearly all actives have a fitted effect of over 20% in size). A digest of the protocol:
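TSHR-HEK293 cells were plated and held 18 h at 37C/5% CO2, then given compound plus Ro20-1724 and stimulated with TSH at 1.5 ng/mL final. After 30 min at room temperature, cAMP was detected with cAMP-d2/anti-cAMP-cryptate (1 h) by fluorescence.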

Estrogen receptor (Homo sapiens), sequence (P03372 whole entry, looked up): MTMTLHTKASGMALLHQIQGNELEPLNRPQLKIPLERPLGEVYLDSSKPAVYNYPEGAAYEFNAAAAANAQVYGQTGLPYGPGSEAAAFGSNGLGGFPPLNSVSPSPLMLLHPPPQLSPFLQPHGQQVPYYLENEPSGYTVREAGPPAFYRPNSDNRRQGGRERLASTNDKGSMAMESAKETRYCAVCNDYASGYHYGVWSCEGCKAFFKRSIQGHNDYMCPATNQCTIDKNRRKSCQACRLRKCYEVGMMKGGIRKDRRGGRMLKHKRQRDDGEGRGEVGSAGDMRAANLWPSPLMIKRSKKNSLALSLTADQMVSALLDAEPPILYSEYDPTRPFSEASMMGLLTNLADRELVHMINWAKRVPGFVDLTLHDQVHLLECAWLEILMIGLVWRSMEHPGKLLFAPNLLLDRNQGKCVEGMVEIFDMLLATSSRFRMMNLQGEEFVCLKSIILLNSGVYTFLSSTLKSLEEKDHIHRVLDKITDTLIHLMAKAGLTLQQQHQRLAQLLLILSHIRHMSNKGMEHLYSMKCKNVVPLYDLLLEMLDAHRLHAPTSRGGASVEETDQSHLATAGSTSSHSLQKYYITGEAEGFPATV
Androgen receptor (Homo sapiens), sequence (P10275 whole entry, looked up): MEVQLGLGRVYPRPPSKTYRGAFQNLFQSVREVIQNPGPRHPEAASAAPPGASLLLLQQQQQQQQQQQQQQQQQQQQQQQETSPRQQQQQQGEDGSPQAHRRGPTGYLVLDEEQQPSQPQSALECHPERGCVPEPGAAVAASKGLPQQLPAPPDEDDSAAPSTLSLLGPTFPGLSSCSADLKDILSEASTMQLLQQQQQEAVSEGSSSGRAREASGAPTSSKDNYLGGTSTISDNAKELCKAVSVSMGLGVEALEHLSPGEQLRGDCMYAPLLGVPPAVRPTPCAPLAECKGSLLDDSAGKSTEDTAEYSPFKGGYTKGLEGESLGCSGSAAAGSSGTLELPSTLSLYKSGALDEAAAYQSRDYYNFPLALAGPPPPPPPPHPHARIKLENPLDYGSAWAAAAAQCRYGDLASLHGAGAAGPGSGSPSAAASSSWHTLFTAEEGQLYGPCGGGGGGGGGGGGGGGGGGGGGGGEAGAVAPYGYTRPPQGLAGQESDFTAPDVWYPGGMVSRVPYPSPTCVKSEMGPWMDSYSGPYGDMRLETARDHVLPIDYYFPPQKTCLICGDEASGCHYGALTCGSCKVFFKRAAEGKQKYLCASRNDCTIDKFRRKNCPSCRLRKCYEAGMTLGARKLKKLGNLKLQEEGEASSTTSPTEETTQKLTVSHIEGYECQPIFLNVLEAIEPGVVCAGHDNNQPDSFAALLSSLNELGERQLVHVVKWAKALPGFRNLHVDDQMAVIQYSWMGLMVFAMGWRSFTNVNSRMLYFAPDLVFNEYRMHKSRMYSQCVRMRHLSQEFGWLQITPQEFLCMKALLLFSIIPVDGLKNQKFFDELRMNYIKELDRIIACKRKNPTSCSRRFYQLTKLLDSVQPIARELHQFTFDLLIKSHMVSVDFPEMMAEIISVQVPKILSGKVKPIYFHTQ
Thyrotropin receptor (Homo sapiens), sequence (P16473 whole entry, looked up): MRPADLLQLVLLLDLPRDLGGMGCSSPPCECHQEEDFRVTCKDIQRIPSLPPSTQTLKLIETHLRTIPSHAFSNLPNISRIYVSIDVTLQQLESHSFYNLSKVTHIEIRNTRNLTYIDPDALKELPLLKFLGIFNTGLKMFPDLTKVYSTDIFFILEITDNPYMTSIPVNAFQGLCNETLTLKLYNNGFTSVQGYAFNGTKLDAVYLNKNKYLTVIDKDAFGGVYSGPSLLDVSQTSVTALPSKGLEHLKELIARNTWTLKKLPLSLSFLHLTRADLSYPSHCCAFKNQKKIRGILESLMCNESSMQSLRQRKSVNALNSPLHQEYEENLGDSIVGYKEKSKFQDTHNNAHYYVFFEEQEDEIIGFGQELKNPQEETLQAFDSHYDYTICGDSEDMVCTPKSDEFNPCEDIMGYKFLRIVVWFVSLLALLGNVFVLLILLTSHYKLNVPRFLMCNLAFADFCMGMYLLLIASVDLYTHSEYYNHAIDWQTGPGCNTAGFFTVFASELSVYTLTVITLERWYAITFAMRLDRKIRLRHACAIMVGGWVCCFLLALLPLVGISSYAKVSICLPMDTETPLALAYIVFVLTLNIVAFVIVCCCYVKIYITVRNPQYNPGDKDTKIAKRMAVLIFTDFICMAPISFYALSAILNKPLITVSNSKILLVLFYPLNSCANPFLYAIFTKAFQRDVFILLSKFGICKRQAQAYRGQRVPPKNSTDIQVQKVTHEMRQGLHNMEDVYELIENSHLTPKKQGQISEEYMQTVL
Estrogen receptor beta (Homo sapiens), sequence (Q92731 whole entry, looked up): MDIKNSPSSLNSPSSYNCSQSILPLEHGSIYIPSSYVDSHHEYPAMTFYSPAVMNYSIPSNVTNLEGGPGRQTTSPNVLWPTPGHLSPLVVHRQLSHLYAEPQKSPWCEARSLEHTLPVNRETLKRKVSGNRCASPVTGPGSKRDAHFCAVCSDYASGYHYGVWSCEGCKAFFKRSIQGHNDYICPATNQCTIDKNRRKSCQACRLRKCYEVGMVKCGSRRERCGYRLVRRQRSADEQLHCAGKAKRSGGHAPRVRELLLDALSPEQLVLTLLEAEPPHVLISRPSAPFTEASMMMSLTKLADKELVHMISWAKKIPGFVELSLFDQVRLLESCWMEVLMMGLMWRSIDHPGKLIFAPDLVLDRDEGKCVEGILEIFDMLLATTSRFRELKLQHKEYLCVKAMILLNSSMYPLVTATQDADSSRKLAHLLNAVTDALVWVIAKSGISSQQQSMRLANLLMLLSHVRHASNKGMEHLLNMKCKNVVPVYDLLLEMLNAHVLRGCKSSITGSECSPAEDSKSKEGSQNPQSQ
Progesterone receptor (Homo sapiens), sequence (P06401 whole entry, looked up): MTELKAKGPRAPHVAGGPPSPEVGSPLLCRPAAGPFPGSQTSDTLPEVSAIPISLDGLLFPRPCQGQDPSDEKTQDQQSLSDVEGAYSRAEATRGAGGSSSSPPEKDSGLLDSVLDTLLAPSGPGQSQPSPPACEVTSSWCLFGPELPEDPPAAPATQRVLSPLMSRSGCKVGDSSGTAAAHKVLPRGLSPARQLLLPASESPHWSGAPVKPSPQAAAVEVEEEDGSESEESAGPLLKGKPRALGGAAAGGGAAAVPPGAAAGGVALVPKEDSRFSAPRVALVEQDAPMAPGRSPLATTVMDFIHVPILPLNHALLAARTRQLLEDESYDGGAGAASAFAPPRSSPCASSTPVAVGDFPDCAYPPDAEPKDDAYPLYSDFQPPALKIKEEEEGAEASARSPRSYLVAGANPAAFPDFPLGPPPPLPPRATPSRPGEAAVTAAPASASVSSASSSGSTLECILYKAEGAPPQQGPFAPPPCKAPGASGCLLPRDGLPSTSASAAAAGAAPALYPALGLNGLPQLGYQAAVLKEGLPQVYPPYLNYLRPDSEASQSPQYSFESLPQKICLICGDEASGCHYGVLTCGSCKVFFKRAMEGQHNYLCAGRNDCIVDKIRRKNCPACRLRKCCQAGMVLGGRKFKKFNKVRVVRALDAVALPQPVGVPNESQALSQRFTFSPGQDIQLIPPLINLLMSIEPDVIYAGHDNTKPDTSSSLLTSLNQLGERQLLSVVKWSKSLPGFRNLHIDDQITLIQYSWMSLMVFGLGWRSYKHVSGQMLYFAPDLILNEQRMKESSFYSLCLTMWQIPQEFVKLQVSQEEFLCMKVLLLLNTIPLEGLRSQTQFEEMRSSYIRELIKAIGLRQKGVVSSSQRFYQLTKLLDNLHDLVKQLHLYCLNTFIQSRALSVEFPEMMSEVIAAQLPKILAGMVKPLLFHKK
Thyrotropin-releasing hormone receptor (Homo sapiens), sequence (P34981 whole entry, looked up): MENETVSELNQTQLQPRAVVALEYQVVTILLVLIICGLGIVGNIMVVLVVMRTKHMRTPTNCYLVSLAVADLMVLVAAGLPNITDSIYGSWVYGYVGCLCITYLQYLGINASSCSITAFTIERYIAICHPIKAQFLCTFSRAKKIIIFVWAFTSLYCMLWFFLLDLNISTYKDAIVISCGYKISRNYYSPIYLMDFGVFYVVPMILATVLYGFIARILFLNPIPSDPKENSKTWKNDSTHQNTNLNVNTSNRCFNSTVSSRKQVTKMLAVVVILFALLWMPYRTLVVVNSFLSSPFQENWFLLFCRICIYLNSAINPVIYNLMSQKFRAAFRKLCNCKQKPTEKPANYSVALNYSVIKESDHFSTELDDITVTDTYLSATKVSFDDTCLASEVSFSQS

Take `Nc1cc(-c2ccncc2)c[nH]c1=O`: the Potency result in assay [1], in [2], in assay [3], in assay [4], in assay [5] and in assay [6] was “inactive” throughout. The Potency result in [7], in assay [8], in assay [10], in assay [11], in assay [12] and in assay [13] was “inactive” throughout. Further, the Potency result in assay [14], in assay [15], in [16] and in assay [19] was “inactive” in each case. Besides, the result in assay [9], in [17] and in assay [18] was inactive.

Regarding `Nc1nc2ncc(CNc3ccc(C(=O)N[C@@H](CCC(=O)O)C(=O)O)cc3)nc2c(=O)[nH]1`, the Potency result in assay [1], in assay [2], in assay [3], in assay [4], in [5] and in assay [6] was “inactive” each time. Also, the Potency result in assay [7], in assay [10], in assay [11], in assay [12], in assay [13] and in [14] was “inactive” each time. Further, the Potency entry in [16] was “inactive”. Besides, the outcome in assay [9] and in assay [17] was inactive.

For the compound `Cn1c([N+](=O)[O-])cnc1COC(N)=O`, the Potency entry in [1], in assay [2], in [3], in assay [4], in assay [5] and in assay [7] was “inactive” each time. In addition, the Potency entry in assay [8], in [10], in assay [11], in assay [12], in assay [13] and in assay [14] was “inactive” in each case. Besides, the Potency result in [16] is “inactive”. The outcome in assay [17] was inactive.

As for `OCC1CCCO1` (stereo unspecified), the Potency result in assay [1], in assay [2], in assay [3], in [4], in assay [5] and in assay [6] was “inactive” in each case. For the same compound, the Potency result in [7], in assay [10], in [11], in assay [12], in assay [13] and in assay [14] was “inactive” in each case. The Potency entry in [15], in assay [16] and in [19] was “inactive” in each case. The compound was called inactive in [17] and in assay [18].

Consider `NC(=O)/N=N/C(N)=O`, for which the Potency entry in assay [1], in assay [2], in [3], in assay [4], in [5] and in assay [7] was “inactive” throughout. The Potency result in [8], in assay [10], in assay [11], in assay [12], in assay [13] and in [14] was “inactive” each time. The Potency entry in [16] and in assay [19] was “inactive” throughout. Besides, the result in [17] and in assay [18] was inactive.

In the case of `O=[N+]([O-])c1cc(N(CCO)CCO)ccc1NCCO`, the Potency entry in assay [1], in assay [2], in [3], in assay [5], in assay [6] and in assay [7] was “inactive” throughout. Besides, the Potency result in assay [8], in [11], in assay [13], in assay [14] and in assay [16] was “inactive” in each case. Moreover, the Potency in assay [4] is 54.4 µM (active) and 30.6 µM (active); in assay [10] it was 34.3 µM (active) and 27.3 µM (active). In addition, the result in assay [17] was inactive.

On to `CC(C)(CO)COC(=O)C(C)(C)CO`, for which the Potency entry in assay [1], in assay [2], in assay [3], in assay [4], in [5] and in assay [6] was “inactive” each time. Besides, the Potency result in [7], in assay [10], in assay [11], in assay [13], in assay [14] and in assay [15] was “inactive” in each case. Further, the Potency entry in assay [16] and in [19] was “inactive” each time. Moreover, the compound was classed as inactive in assay [9], in assay [20], in [17] and in assay [18].

In the case of `Cc1ccc(C)c(C)c1`, the Potency result in assay [1], in [2], in assay [3], in assay [4], in assay [5] and in assay [6] was “inactive” throughout. Also, the Potency entry in assay [7], in assay [10], in assay [11], in assay [13], in assay [14] and in assay [15] was “inactive” each time. The Potency result in [16] and in assay [19] was “inactive” in each case. For the same compound, the outcome in assay [9], in assay [20], in assay [17] and in assay [18] was inactive.
